Growth data for 40 compounds are collected here from PubChem BioAssay (NCI).

The panel holds about 83,000 compounds, 20% with a hit somewhere; the sample as a whole holds those more often.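 Cells were grown in 96-well plates and exposed to the test compound at a single concentration for 48 hours; results are reported as percent growth, with values below 10 considered active.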 The source made the active and inactive calls.

The subject of this experiment is CAKI-1 renal. Briefly: NCI-60 one-dose screen, 48 h (100 = growth as untreated, 0 = no growth, -100 = all killed). Particulars: 10 µM unless noted. As for the experimental part:
Growth inhibition of the CAKI-1 human tumor cell line is measured as a screen for anti-cancer activity. Cells are grown in 96 well plates and exposed to the test compound for 48 hours. Compounds are tested at a single concentration, which is 10^-5 M for most compounds. The reported endpoint is percent growth (GI% or GIPRCNT), where numbers from 0 - 100% represent growth inhibition, and numbers from -100% - 0 represent cell death. For example, a value of 40 represents 60% growth inhibition. A value of 0 means no net growth occurred over the course of the experiment. A value of -40 indicates 40% of cells at the beginning of the experiment died by the end of the experiment. A value of -100 means all cells are dead at the end of the experiment.
NCI-60 Human Tumor Cell Lines Screen was performed using the standard one-dose NCI protocol, which is described in more detail at https://dtp.cancer.gov/discovery_development/nci-60/default.htm.
Compounds with GIPRCNT values below 10 were considered active. Activity score was based on GIPRCNT using the following formula: […]
Score is 0 for GIPRCNT values of 100 or above, 50 for GIPRCNT values of 0, and 100 for GIPRCNT values of -100.
Consider `CN1CCN(Cc2ccc(NC(=O)c3cncc(C#Cc4cnccc4C#N)c3)cc2C(F)(F)F)CC1`, for which the growth was 54.8% (inactive).
For `COc1cccc(Oc2ccccc2NC(=O)CNC(=O)c2cccc3ccccc23)c1`, the growth is 23.8% [5 µM] (inactive).
As for `O=S(=O)(Nc1ccc(-c2nc(-c3cccc(OCCN4CCOCC4)c3)c(-c3ccnc(Br)c3)[nH]2)cc1)c1ccccc1`, the figure is 28.2% (inactive); as for `c1ccc(Nc2cc(-c3cccnc3)[nH]n2)cc1`, 90.1% (inactive); as for `CCCCOc1ccc(/C=N/NC(N)=S)cc1`, 83.7% (inactive).
Take `CCCCCCCCCCCCCCCCCC1OCC(COC(=O)O[C@]2(CC)C(=O)OCc3c2cc2n(c3=O)Cc3cc4ccccc4nc3-2)O1` (stereo not given in full): the growth is 65.7% (inactive).
Consider `O=C(CCN1C(=O)/C(=C/c2ccc(O)cc2)SC1=S)Nc1ccccc1`, for which the growth was 97.1% (inactive).
Consider `CNC(=O)c1[nH]cc(-c2ccccc2)c1-c1cc(OC)c2c(c1OC)OCO2`, for which the growth is 76.5% (inactive).
On to `CCOC(=O)/C(C#N)=C\Nc1ccc2ncnc(Nc3ccc(Cl)cc3Cl)c2c1`, for which the growth is 39% (inactive).
`Cc1ccc(C(=O)NN2C(=O)CSC2c2cccc([N+](=O)[O-])c2)cn1` (stereo not given): the growth is 79.5% (inactive).
Regarding `COC1=C(C)C(=O)c2c(c(CCCl)c3n2CCC3OC(C)=O)C1=O` (stereo not given), the growth is 0.742% (active).
Turning to `COc1ccc(CNC(=O)C(=O)[C@H](Cc2ccccc2)NC(=O)c2[nH]c3ccccc3c(=O)c2C)cc1`, the growth was 94.4% (inactive).
Consider `CCOC(=O)Nc1ccc(-c2nc(-c3cccc(OCCN4CCOCC4)c3)c(-c3ccnc(Br)c3)[nH]2)cc1`, for which the growth was 51.3% (inactive).
As to `COc1cccc(Cc2nn3cc(-c4ccccc4)nc3s2)c1`, the growth is 90.8% (inactive).
Regarding `Cc1cc(O)c(C2=NN(c3ccc(S(N)(=O)=O)cc3)C(c3ccccc3O)C2)cc1Cl` (stereo not given), the growth was -13.6% (active).
On to `COc1ccc([C@H]2c3cc(OC)c(OC)cc3C=C(C=O)C2CO)cc1OC` (stereo not given in full), for which the growth was 52.4% (inactive).
Regarding `COc1ccc(C(=O)C(C)C)c2ccccc12`, the growth was 97.9% (inactive).
Consider `O=c1ccc(N=Nc2ccc([N+](=O)[O-])cc2)ccc1O`, for which the growth is 20.2% (inactive).
Regarding `CCCCn1c(-c2ccc(-c3nc(-c4ccc(Cl)cc4)no3)cc2)nc(-c2ccccc2)c1-c1ccccc1`, the growth was 82.4% (inactive).
`O=c1c2cc(F)ccc2sc2c(NCCCNCCO)nc3ccccc3c12`: the growth is -9.01% (active).
As for `CC[C@H](C)C(=O)O[C@H]1CCC=C2C=C[C@H](C)[C@H](CC[C@@H]3CC=CC(=O)O3)[C@H]21`, the growth is 90.5% (inactive).
Take `N#Cc1ccc(NC(=O)c2sc3nc4c(cc3c2N)C(=O)CCC4)cc1`: the growth is 93.3% (inactive).
As to `c1ccc(CO[C@H]2CO[C@H]3[C@@H]2OC[C@@H]3Oc2ccc(Nc3ncnc4ccsc34)cc2)cc1`, the growth was 74.7% (inactive).
For the compound `Cc1[nH]c(C(=O)Nc2ccc(C(=O)NCCN)cc2OC(C)C)c(Cl)c1Cl`, the growth is 14.2% (inactive).
As for `CCCCn1c(=O)c(-c2cc(-c3ccc(Cl)cc3)nc(-c3ccc(Cl)cc3)c2)cc2cc(C)ccc21`, the figure is 94.8% (inactive); as for `CCCC1CCC(O)(C(C)(O)C(=O)NC2C(=O)N3NCCCC3C(=O)N(O)C(C)C(=O)N3NCCCC3C(=O)N3NCC(O)CC3C(=O)NC(C)C(=O)OC2C(C)C)OC1CC` (stereo not given), -82.6% (active).
In the case of `Cc1ccc(/C=C2\Oc3ccc(O)c(O)c3C2=O)cc1`, the growth was 34.4% (inactive).
Consider `Cc1ccc(C(C)C)cc1C(=O)C[n+]1ccccc1`, for which the growth was 99.6% (inactive).
Take `CCOC(=O)C1=C(N)Oc2c(sc3c(C)cccc23)C1c1ccc(OC)cc1` (stereo not given): the growth is 5.78% (active).
Turning to `COC(=O)c1ccc2[nH]c(O)c(C(=Nc3ccc(N(C)C(=O)CN4CCN(C)CC4)cc3)c3ccccc3)c2c1`, the growth is 4.65% (active).
On to `CCOC(=O)c1sc2ncc(-c3ccc(OC)cc3)n2c1C`, for which the growth was 96.3% (inactive).
`CC(C)C(=O)Nc1ccc(-c2nc(-c3cccc(OCCN4CCOCC4)c3)c(-c3ccnc(Br)c3)[nH]2)cc1`: the growth is 44% (inactive).
As to `CCOc1c(B(O)O)cccc1-c1nc2ccc3[nH]ncc3c2c2c1CCCC2`, the growth is -26.9% (active).
Then `c1ccc2cc(C[n+]3ccn(CCCCCCCCCCCCn4cc[n+](Cc5ccc6ccccc6c5)c4)c3)ccc2c1`, with 41.9% (inactive).
On to `Cc1ccc(NC2=C(Cl)C(=O)c3nc(C)ccc3C2=O)cc1`, for which the growth was -72% (active).
As for `COc1ccc(-c2nc(NN)c3c(C)nn(-c4ccc(F)cc4)c3n2)cc1`, the figure is 36.9% (inactive); as for `NC1=C(c2nn[nH]n2)C(c2ccccc2Cl)c2ccc3ccccc3c2O1` (stereo not given), 36.9% (inactive); as for `Cc1nc2nc(SCC(=O)O)[nH]c2c(=O)[nH]1`, 99.2% (inactive).
With `N#CC1=C(N)Oc2c(sc3c(Br)cccc23)C1c1ccc([N+](=O)[O-])cc1` (stereo not given), the growth was 27.1% (inactive).
As to `COc1ccc(C2CC(c3ccc(Nc4ccnc5cc(Cl)ccc45)cc3)=NN2C=O)cc1` (stereo not given), the growth is 59.2% (inactive).
